Screening results as filed in PubChem.
These entries were drawn from the full list.
aSyn 5UTR act: Activators working through SNCA 5'UTR binding (MLPCN) | activity score, % (tested at 7.5 µM), hits read low | alpha-synuclein 5'UTR reporter, activators screen | AID 1814 | hit rate 7.1% among 300,000; in the data active = activity score below about -60%
An asterisk follows results filed as active.

SMILES	aSyn 5UTR act
Cc1ccc(NC(=O)Nc2cccc(C)n2)cc1	-75.8*
N/C(=N\N=C\c1ccc(O)c(O)c1)c1nonc1N	-129.6*
C/C(=N/O)c1cccc(N2Cc3ccccc3C2)c1	-73.9*
CN1/C(=C/C=C(/C#N)C(N)=O)C(C)(C)c2ccccc21	-146.0*
CCC(=O)Nc1cc(C(=O)OCC(=O)c2ccccc2)ccc1C	-88.2*
Cc1ccccc1NC(=O)C1Cc2ccccc2CN1C(=O)c1ccco1 (stereo unspecified)	-132.0*
O=C1C(=O)c2ccc(-c3ccccc3)cc2-c2ccccc21	118.6
Fc1ccccc1NC(=S)N/N=C/c1ccccc1Br	-247.5*
CCOc1cc(/C=C\c2[nH]c(=O)[nH]c(=O)c2[N+](=O)[O-])ccc1OC(C)CC (stereo unspecified)	-67.0*
Cc1cc(C)c2nc(N3CCCC(C(=O)NC4CCCC4)C3)sc2c1 (stereo unspecified)	-90.3*
O=C(Nc1nc2ccc(Cl)cc2s1)[C@@H]1CCCN1C(=O)c1cccs1	-92.1*
O=C(O)c1ccc(N/N=C/c2ccc(-c3cc(Cl)ccc3Cl)o2)cc1	-156.2*
COc1cccc(Nc2nc(-c3sc(N)nc3C)cs2)c1	-111.9*
C/C(=N\Nc1nc2ccccc2[nH]1)c1ccc(N2CCOCC2)cc1	-163.1*
COc1ccc2c(c1)CC/C2=N\OC(=O)c1ccccc1OC	-65.1*
CCCCN1CCc2c([nH]c3ccccc23)C1=O	-127.6*
COc1ccccc1NC(=O)Nc1ccc(F)c(F)c1	-66.1*
N#CCC(=O)N/N=C\c1ccc(OC/C=C/c2ccccc2)cc1	-146.3*
O=Cc1s/c(=N\S(=O)(=O)c2ccccc2)n(CCCCl)c1Cl	69.8
CNC(=O)c1sc2nc(-c3ccc(OC)cc3)cn2c1C	-138.5*
Cc1cc2nc(-c3ccc(SCc4ccccc4C#N)nc3)[nH]c2cc1C	-78.0*
CCOc1ccc(C(=O)N2CCc3ccccc32)cc1	-104.1*
C=CCNc1nc(C(=O)OCC(=O)c2ccc(OC)cc2OC)cs1	-81.6*
CC(C)NC(=O)CCCOc1ccc(Cl)cc1Cl	-67.6*
O=C(c1cc(-c2ccccc2)on1)N1CCCc2ccccc21	-99.7*
SMILES	aSyn 5UTR act
O=C(CCc1nnc(-c2ccc3c(c2)OCO3)o1)N1CCC(c2ccc(F)cc2)C1 (stereo unspecified)	-104.0*
Cc1ccnc(N(C(=O)c2cccs2)C(=O)c2cccs2)c1	-156.7*
O=C(Nc1ccc(S(=O)(=O)N2CCOCC2)cc1)c1cc([N+](=O)[O-])ccc1Cl	-66.9*
O=C(Nc1ccc(N2CCOCC2)cc1)NC1CCCCC1	-78.1*
O=C(Nc1ccc2c(c1)CCC2)c1ccc(F)c(S(=O)(=O)N2CCOCC2)c1	-74.3*
CC(C)c1ccc(/C=N/Nc2ccc(C(=O)O)cc2)cc1	85.0
O=C(CCSc1ccccn1)Nc1ccc(Br)cc1	-152.9*
Cc1ccnc(NC(=O)CNC(=O)c2sc3ccccc3c2Cl)c1	-215.6*
COc1ccc(CNC[C@@H](CCCCN(C)Cc2ccc(OC)cc2)N2C[C@H](c3ccccc3)N(CCc3ccc(Cl)c(Cl)c3)C(=O)C2=O)cc1	92.2
Cc1cccc(C(=O)n2c(=S)nc3ccccn32)c1	-102.5*
N#Cc1ccccc1NC(=O)COC(=O)c1ccc2c(c1)OCCO2	-129.6*
C=CCN1C(=O)/C(=C2/Sc3ccc(OC)cc3N2C)SC1=Nc1ccc(OC)cc1	-78.8*
Cc1ccc(C(=O)OCC(=O)c2c[nH]c3ccccc23)cc1NC(=O)c1ccco1	-70.4*
CCC1=NN2C(=N)/C(=C\c3ccc(OCCOc4ccccc4)c(OC)c3)C(=O)N=C2S1	-125.0*
CC(=O)Cn1cnc2c(cnn2-c2ccc(C)c(C)c2)c1=O	-106.4*
Cc1ccc2oc(=O)n(CCCOc3ccccc3)c2c1	-68.5*
COc1ccc(/C=C/C(=O)NC(=S)N2CCOCC2)cc1	-83.7*
O=C(Cc1sc(Nc2ccccc2)nc1-c1ccccc1)NCc1ccccc1	-122.6*
O=C(Nc1ccc(N2CCOCC2)cc1)c1ccc([N+](=O)[O-])o1	-103.3*
O=S(=O)(Nc1cccc(-c2ccc(N3CCCCCC3)nn2)c1)c1ccc(F)cc1	-145.9*
Cc1ccc(CSc2ccc(-c3cccs3)nn2)cc1	-98.8*
Cc1ccc(-n2ncc3c(NNC(=O)c4ccco4)ncnc32)cc1Cl	-166.0*
Clc1ccc(/C=N/Nc2ncnc3ccccc23)cc1Cl	-317.7*
Cc1onc(-c2ccccc2Cl)c1C(=O)NCc1ccco1	-80.2*
CCN1CCN(Cc2ccc(NC(=O)c3ccc(C)c(NC(=O)c4c[nH]c5cc(C(F)(F)F)ccc5c4=O)c3)cc2C(F)(F)F)CC1	112.6
SMILES	aSyn 5UTR act
O=C(Nc1ccc(N2CCCCC2)c(Cl)c1)c1cccnc1	-312.9*
CC(C)(C)c1cc(C(=O)NCCN2CCCC2)cc(C(C)(C)C)c1	-81.9*
COc1ccc(-c2csc(NC(=O)COC(=O)C3=COCCO3)n2)cc1	-128.2*
Cc1c2ccccc2nc2c(F)c(NC(C)C)c(F)c(F)c12	-106.1*
Cc1nc(S(=O)(=O)N2CCOCC2)c(C#N)c(C)c1Cl	-99.8*
O=C(Nc1nc(-c2ccc(F)cc2)cs1)C1CCCO1 (stereo unspecified)	-97.5*
CCN(CC)c1nc(Nc2ccc(Cl)cc2)nc(OCC#N)n1	70.0
O=C(CCN1C(=O)/C(=C\c2ccccc2F)SC1=S)N1CCCCC1	-116.7*
CCC1(C)Cc2ccccc2-c2nc(NCCO)n(-c3ccc(C)cc3)c(=O)c21 (stereo unspecified)	-63.2*
CCC(=O)NC(c1cccs1)c1cc(Cl)c2cccnc2c1O (stereo unspecified)	86.2
CC(NC(=O)c1cc(COc2c(F)cccc2F)on1)c1cnn(-c2ccccc2)c1 (stereo unspecified)	-90.8*
Cc1ccccc1C(=O)Nc1ccc(Cl)cn1	-114.2*
CCC(=O)n1nc(-c2ccc(Cl)cc2)nc1SC	-103.6*
Cc1nc(-c2ccc(NC(=O)C3CCCCC3)cc2)cs1	-173.7*
CCN(CC)CCNC(=O)c1ccc2c(=O)n(CCc3ccccc3)c(=O)[nH]c2c1	-108.7*
CC(C)OC(=O)CNc1n[nH]c(=S)[nH]c1=O	-131.2*
Cc1cc(N/N=C/c2ccncc2)nc2ccccc12	-137.0*
CCOc1ccc(-c2nnc(-c3ccco3)o2)cc1OCC	-76.1*
COc1ccc2o/c(=N/NC(=O)c3cccs3)c(C(N)=O)cc2c1	-156.8*
CC(=O)c1ccc(Nc2ccc([N+](=O)[O-])c3nonc23)cc1	-104.3*
CCC(=O)Nc1ccc(NC(=S)NC(=O)/C=C/c2ccccc2)cc1	-62.3*
OC(COc1ccc(Cl)cc1)CSc1ccccn1 (stereo unspecified)	-90.1*
O=C(Nc1ccc(C(=O)Oc2ccccc2)c(O)c1)c1ccccc1	-66.2*
CS(=O)(=O)c1sc(C#N)c2c1C(=O)CC(c1ccccc1)C2 (stereo unspecified)	81.1
C=CCOc1ccc2nc(NC(=O)OC)[nH]c2c1	65.9
SMILES	aSyn 5UTR act
O=C(Nc1ccc(S(=O)(=O)N2CCOCC2)cc1)c1ccc([N+](=O)[O-])o1	-119.6*
Nc1nc(CSC(=S)N2CCOCC2)nc(Nc2ccc(F)cc2)n1	-70.4*
Cc1ccc(NC(=O)c2cc(C)on2)cc1	-96.2*
O=C(COc1ccc(F)cc1Br)NCc1ccccn1	-88.4*
COc1cc2c(cc1NC(=O)c1ccco1)CCCC2	-278.5*
O=C(Nc1ccc2c(c1)OCO2)Nc1ccc(Br)cn1	-156.5*
COc1ccc(C2=NN(CN3C(=O)C(=O)c4ccccc43)C(c3ccc(OC)cc3)C2)cc1 (stereo unspecified)	-181.9*
Cc1ccc(SCC(=O)NC(C)(C)C)cc1	-66.1*
CCOc1ccc2oc(C(=O)Nc3ccc4c(c3)OCO4)c(C)c2c1	-176.2*
COc1cccc(/C=N/NC(=O)c2ccc(N3CCCC3=O)cc2)c1	-112.3*
Cc1cc(C(=O)N/N=C\c2cc(C(C)(C)C)ccc2O)n[nH]1	74.7
CC(C)(C)c1ccc(/C=C/C(=O)Nc2cccnc2)cc1	-231.6*
N#Cc1c(/N=C/N2CCOCC2)sc2c1CCCCC2	-121.6*
Cc1c(/C(O)=C2/C(=O)C(=O)N(Cc3cccnc3)C2c2cccs2)cnn1-c1ccccc1 (stereo unspecified)	-152.3*
